Measured values reported in PubChem BioAssay (NCATS).
“And” between values parts separate entries of the source, which are not always exact repeats. Equal entries are not always repeated. Records with an inconclusive call do not appear. Entries that show only a call come without a potency. Values without a mark were called inactive. The source made the active and inactive calls. Unless noted, calls follow the shape of the dose curve; as a rule, active = well fitted curve in the direction sought with a large enough effect; inconclusive = small, poorly fitted or top-dose-only effect, or another doubt; inactive = no such curve, though single readings can be large; an effect the other way counts as inactive or inconclusive.

Columns and labels:
[1] = target: Cellular tumor antigen p53 (Homo sapiens) (UniProt P04637); assay: Primary qHTS for small molecule compounds that upregulate eGFP-tagged delta133p53alpha (in N-terminal) cells. (AID 2060322); conditions: NCI-H358 eGFP-delta133p53alpha fluorescence, 24 h; activation: hits give high values; also: series mostly up to about 56 µM; nearly all actives have a fitted effect of over 75% in size
Cellular tumor antigen p53 (Homo sapiens), sequence (P04637 whole entry, looked up): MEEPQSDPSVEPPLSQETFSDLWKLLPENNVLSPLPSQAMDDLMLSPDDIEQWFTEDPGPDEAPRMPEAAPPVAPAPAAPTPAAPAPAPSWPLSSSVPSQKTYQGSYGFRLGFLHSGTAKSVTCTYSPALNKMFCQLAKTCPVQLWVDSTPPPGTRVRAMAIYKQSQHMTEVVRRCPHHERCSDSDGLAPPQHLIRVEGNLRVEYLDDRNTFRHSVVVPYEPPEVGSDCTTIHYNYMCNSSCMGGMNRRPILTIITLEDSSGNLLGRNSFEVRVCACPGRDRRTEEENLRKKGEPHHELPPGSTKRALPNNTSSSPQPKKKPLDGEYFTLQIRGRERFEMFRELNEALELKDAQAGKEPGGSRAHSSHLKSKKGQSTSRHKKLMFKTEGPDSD
Outline: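 NCI-H358 cells pre-induced 24 h with 10 ng/ml doxycycline to express N-terminal eGFP-delta133p53alpha, then dosed 24 h at 37C without doxycycline; fixed, Hoechst-stained, GFP intensity by laser scanning cytometry, normalized to DMSO (0%) and 57.5 uM 5-azacytidine (100%).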

[2] = target: Cellular tumor antigen p53 (Homo sapiens) (UniProt P04637); assay: Primary qHTS for small molecule compounds that upregulate eGFP-tagged delta133p53alpha (in C-terminal) cells. (AID 2060324); also: potency is read from the fitted curve at half-maximal effect
Outline: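 In this qHTS, GFP-tagged delta133p53alpha levels are measured in fixed NCI-H358 cells after 24 h compound exposure at 37 °C. The cells are pre-induced with 100 ng/ml doxycycline, and signal is normalized to DMSO-treated wells as 0%.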

[3] = target: Aldehyde dehydrogenase, mitochondrial (Homo sapiens) (UniProt P05091); assay: qHTS for Inhibitors of the Aldehyde Dehydrogenase Family (ALDH2) Validation screens (AID 2061302; active = well fitted inhibition curve with a large enough effect; title and protocol of this record describe different tests)
[4] = target: Retinaldehyde dehydrogenase 3 (Homo sapiens) (UniProt P47895); assay: qHTS for Inhibitors of the Aldehyde Dehydrogenase Family (ALDH1A3) Validation screen (AID 2061312); also: nearly all actives have a fitted effect of over 45% in size
[5] = BET inhibitor-based combinations targeting novel dependencies in MECOM-rearranged (r) AML: SET-2 cell line (AID 2202231); conditions: SET-2 AML cells viability, CellTiter-Glo luminescence, 48 h; viability: hits give low values, concentration not given here; also: nearly all actives have a fitted effect of over 35% in size; also: potency is read from the fitted curve at half-maximal effect
Outline: (§1)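 Cells were plated at 500 per well and exposed to an 11-point dose series of each drug for 48 hr. Viability was measured by CellTiter-Glo luminescence, normalized to DMSO and empty-well controls, and summarized as AUC and per-cell-line Z-AUC.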

[6] = BET inhibitor-based combinations targeting novel dependencies in MECOM-rearranged (r) AML: MV-4-11 cell line (AID 2202233); also: nearly all actives have a fitted effect of over 45% in size; also: potency is read from the fitted curve at half-maximal effect
Outline: (§2)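 Activity is given as area under the curve and as Z-AUC, mean-centred within each cell line. It comes from 11-point dose curves normalized to DMSO and empty wells. CellTiter-Glo luminescence was read after 48 hr drug exposure of 500 cells/well.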

[7] = BET inhibitor-based combinations targeting novel dependencies in MECOM-rearranged (r) AML: HNT-34 cell line (AID 2202234); also: nearly all actives have a fitted effect of over 35% in size; also: potency is read from the fitted curve at half-maximal effect
Outline: as §2

[8] = BET inhibitor-based combinations targeting novel dependencies in MECOM-rearranged (r) AML: UCSD-AML1 cell line (AID 2202235); also: nearly all actives have a fitted effect of over 40% in size; also: potency is read from the fitted curve at half-maximal effect
Outline: as §2

[9] = BET inhibitor-based combinations targeting novel dependencies in MECOM-rearranged (r) AML: AML-191 cell line (AID 2202236; also: nearly all actives have a fitted effect of over 35% in size; also: potency is read from the fitted curve at half-maximal effect)
Outline: as §1

[10] = BET inhibitor-based combinations targeting novel dependencies in MECOM-rearranged (r) AML: OCI-AML3 cell line (AID 2202232); conditions: Potency: OCI-AML3 viability; also: nearly all actives have a fitted effect of over 35% in size; also: potency is read from the fitted curve at half-maximal effect
Outline: as §1

[11] = BET inhibitor-based combinations targeting novel dependencies in MECOM-rearranged (r) AML: AML-194 cell line (AID 2202237; also: nearly all actives have a fitted effect of over 40% in size; also: potency is read from the fitted curve at half-maximal effect)
Outline: as §1

| SMILES | activation [1] | Potency [2] | Potency [3] | Potency [4] | viability [5] [%] | Potency [6] | Potency [7] | Potency [8] | Potency [9] | Potency [5] | Potency [10] | Potency [11] |
| --- | --- | --- | --- | --- | --- | --- | --- | --- | --- | --- | --- | --- |
| Cc1cc(C)c(/C=C2\C(=O)Nc3ccccc32)[nH]1 | -35.1% | 30.1 µM (active) | inactive | inactive | 96.4 | 0.742 µM (active) | 0.296 µM (active) | inactive | 11.8 µM (active) |  |  |  |
| NCCCCNCCCN | -3.21% and -16.4% | inactive | inactive | inactive |  | 10.5 µM (active) | 23.5 µM (active) |  |  | 18.6 µM (active) |  |  |
| NS(=O)(=O)c1cc2c(cc1Cl)NC=NS2(=O)=O | -10% and -6.71% and -22.3% | inactive | inactive | inactive |  | inactive | inactive | inactive | inactive |  | inactive | inactive |
| COC(=O)Nc1nc2ccc(C(=O)c3cccs3)cc2[nH]1 | -4.18% | inactive | inactive | inactive |  | 0.118 µM (active) | 0.0833 µM (active) | 0.0833 µM (active) | 0.0661 µM (active) |  | 0.0934 µM (active) | 0.332 µM (active) |
| CC(C[N+](C)(C)C)OC(N)=O (centres undefined) | -5.86% and -4.18% and -40.2% | inactive | inactive | inactive | 116 | inactive | inactive |  | inactive |  |  | inactive |
| COc1ccc(CCN(C)CCCC(C#N)(c2ccc(OC)c(OC)c2)C(C)C)cc1OC (centres undefined) | -12.4% and 7.69% | inactive | inactive | inactive | 94.7 |  |  | 16.6 µM (active) |  |  |  | inactive |
| CCC(C)N(C)C(=O)c1cc2ccccc2c(-c2ccccc2Cl)n1 (centres undefined) | 12.4% and -31.8% | inactive | inactive | inactive |  | inactive | inactive | inactive | inactive |  | inactive | inactive |
| OC(CCN1CCCCC1)(c1ccccc1)C1CC2C=CC1C2 (centres undefined) | -27.6% and 6.19% and -26.9% | inactive | inactive | inactive | 97.6 | 23.5 µM (active) | inactive | inactive |  |  |  | inactive |
| O=C(CCc1ccc(O)cc1)c1c(O)cc(O)cc1O | 27.3% and 7.98% | inactive | inactive | inactive | 105 |  |  |  |  |  |  | inactive |
| CC(C)Cc1ccc(C(C)C(=O)O)cc1 (centres undefined) | 17.5% and 9.01% | inactive | inactive | inactive | 111 |  | inactive | inactive | inactive |  |  | inactive |
| CC1COc2c(N3CCN(C)CC3)c(F)cc3c(=O)c(C(=O)O)cn1c23 (centres undefined) | 11.7% and -7% and 13.8% | inactive | inactive | inactive | 102 | inactive | inactive | inactive | inactive |  |  | inactive |
| CN(C)C(=O)C(CCN1CCC(O)(c2ccc(Cl)cc2)CC1)(c1ccccc1)c1ccccc1 | 62.2% and -46.1% | inactive | inactive | inactive |  | 20.9 µM (active) | 20.9 µM (active) |  |  | 14.8 µM (active) |  |  |
| Cc1cccc(-c2[nH]c(C(C)(C)C)nc2-c2ccc3nccnc3c2)n1 | -6.37% and 25.5% | inactive | inactive | inactive |  |  |  | inactive |  |  | inactive |  |
| Cc1cc(Cl)ccc1OCCCC(=O)NO | 35.3% and -37.1% and -6.7% | inactive | inactive | inactive |  | 18.6 µM (active) | 1.48 µM (active) | 3.72 µM (active) | 3.72 µM (active) |  | 20.9 µM (active) | 4.17 µM (active) |
| CCN1CCCC1CNC(=O)c1cc(S(=O)(=O)CC)c(N)cc1OC (centres undefined) | -0.505% and -9.21% and -28.2% | inactive | inactive | inactive | 122 | inactive | inactive | inactive | inactive |  |  | inactive |
| CN(C)CCC=C1c2ccccc2C=Cc2ccccc21 | 5.02% and 17.3% | inactive | inactive | inactive |  | 20.9 µM (active) | 16.6 µM (active) | inactive |  |  | 16.6 µM (active) |  |
| CN1CCC(=C2c3ccccc3C=Cc3ccccc32)CC1 | -15.3% and 19.5% and -34.1% | inactive | inactive | inactive |  |  |  | inactive |  | 13.2 µM (active) |  | inactive |
| CS(=O)(=O)Nc1ccc([N+](=O)[O-])cc1Oc1ccccc1 | -3.95% and 5.46% and -33.6% | inactive | inactive | inactive | 107 | inactive | inactive | inactive | inactive |  |  | inactive |
